Data as given in PubChem BioAssay AID651640 (Broad Institute, 2012).
Among all 350,000 compounds or so, about 6,000 (1.7%) were called active. Inconclusive results (about 5%) are left out. What follows is part of a selection rich in actives, with near analogues and random picks from the rest. Values without a mark were called inactive. Rule as the data show it: active = CPE inhibition above about 20% (passing the limit was not always enough); inconclusive = no clear call, values can overlap the other calls; tested in BHK-21 cells.

Assay: inhibitors of DENV2 cytopathic effect, primary screen, cell-based, plate reader, single concentration (AID 651640);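 also: 0% = median of neutral control wells and 100% = median of positive control wells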
Conditions: DENV2-infected cells, cytopathic effect rescue, at 9.99 µM, stronger effect = higher value
In the case of COc1ccccc1NC(=O)N[C@H]1CC[C@@H](CC(=O)NCc2ccc(Cl)c(Cl)c2)O[C@H]1CO, the CPE inhibition is reported as -2.11%. With C[C@@H]1CN([C@H](C)CO)C(=O)c2cc(-c3cccc(C#N)c3)cnc2O[C@H]1CN(C)C(=O)C1CCC1 the CPE inhibition was 27.5% (active). CC(C)NC(=O)Nc1ccc2c(c1)C(=O)N([C@H](C)CO)C[C@@H](C)[C@@H](CN(C)S(=O)(=O)c1cccs1)OCCCC[C@@H](C)O2 showed a CPE inhibition of -0.241%. In the case of CNC[C@H]1Oc2cc(C#CC(C)(C)O)ccc2S(=O)(=O)N([C@@H](C)CO)C[C@@H]1C, the CPE inhibition is reported as 29.3% (active). For C[C@H](CO)N1C[C@H](C)[C@@H](CN(C)C(=O)c2ccncc2)Oc2ncc(-c3ccncc3)cc2C1=O, the CPE inhibition was 0.501%. CC(=O)N1C[C@@H]2[C@H](c3ccccc31)[C@H](CO)N2Cc1ccc(Cl)cc1 gave a CPE inhibition of 16.8%. For C[C@@H]1CCCCO[C@@H](CN(C)S(C)(=O)=O)[C@H](C)CN([C@@H](C)CO)C(=O)c2cc(NC(=O)Nc3ccc4c(c3)OCO4)ccc2O1, the CPE inhibition was 12.2%. For C[C@H]1CN([C@@H](C)CO)C(=O)c2cccc(NC(=O)c3cnccn3)c2O[C@H]1CN(C)C(=O)Nc1ccccc1, the CPE inhibition was 28.3% (active). Cc1ccc(S(=O)(=O)N(C)C[C@@H]2OCCCC[C@@H](C)Oc3ccc(NS(=O)(=O)c4ccccc4)cc3C(=O)N([C@H](C)CO)C[C@@H]2C)cc1 gave a CPE inhibition of 0.648%. Molecule COc1ccc(NC(=O)Nc2ccc3c(c2)C(=O)N([C@@H](C)CO)C[C@@H](C)[C@H](CN(C)C(=O)NC(C)C)OCCCC[C@H](C)O3)cc1 has a CPE inhibition of 3.37%. Work on C[C@@H]1CN([C@@H](C)CO)S(=O)(=O)c2ccc(C3=CCCCC3)cc2O[C@@H]1CN(C)Cc1cccc(C(=O)O)c1 yielded a CPE inhibition of 0.212%. CC(C)C#Cc1ccc2c(c1)O[C@@H](CN(C)Cc1ccncc1)[C@@H](C)CN([C@@H](C)CO)S2(=O)=O showed a CPE inhibition of -4.86%. For C[C@@H]1CN([C@@H](C)CO)C(=O)Cc2cc(NC(=O)Nc3ccc(F)cc3)ccc2O[C@@H]1CN(C)S(=O)(=O)c1ccccc1, the CPE inhibition was 76.2% (active). Molecule Cc1cccc(Oc2c([N+](=O)[O-])c(=O)n(C)c3ccccc23)c1 has a CPE inhibition of -2.07%. With N#Cc1c(-c2ccccc2)nc(SCc2cccc(C(F)(F)F)c2)[nH]c1=O the CPE inhibition was -3.77%. With CC(C)CC#Cc1ccc([C@H]2[C@@H](CO)N3C(=O)CN(C(=O)CN4CCOCC4)C[C@H]23)cc1 the CPE inhibition was -8.34%. For O=C(C[C@H]1C[C@@H]2c3cc(NC(=O)c4ccc5c(c4)OCO5)ccc3O[C@@H]2[C@@H](CO)O1)NCCN1CCCCC1, the CPE inhibition was -1.97%. For COc1cccc(-c2ccc3n(c2=O)C[C@@H]2[C@@H](CO)[C@H](C(=O)NC4CCC4)[C@H]3N2C)c1, the CPE inhibition was -5.73%. Molecule O=C1CC2(CCCCC2)Oc2ccc(OCC(=O)N3CCOCC3)cc21 has a CPE inhibition of 2.58%. O=C(NC(=S)Nc1ccc(Br)cc1F)C1CCCCC1 showed a CPE inhibition of -4%. In the case of COc1ccccc1-c1ccc([C@@H]2[C@@H](CO)N3CCCCN(C(=O)c4ccncc4)C[C@@H]23)cc1, the CPE inhibition is reported as -5.15%. With O=S(=O)(c1ccc(F)cc1)N1CCCCN2[C@H](CO)[C@@H](c3ccc(C#CC4CCCC4)cc3)[C@H]2C1 the CPE inhibition was -3.13%. With C[C@@H]1CN([C@@H](C)CO)C(=O)c2cc(NC(=O)Nc3cccc4ccccc34)ccc2O[C@@H]1CN(C)C(=O)NC1CCCCC1 the CPE inhibition was -3.76%. For N#C[C@H]1[C@H](c2ccc(C#Cc3ccc(F)cc3)cc2)[C@@H](CO)N1C(=O)C1CCCC1, the CPE inhibition was 22.7% (active). Molecule CN(C)CC(=O)N1CC2(C1)[C@H](c1ccccc1)[C@@H](CO)N2C(=O)C1CCCCC1 has a CPE inhibition of -1.45%. With C[C@H](CO)N1C[C@H](C)[C@H](CN(C)C)Oc2ccc(NC(=O)Cc3ccccc3)cc2CC1=O the CPE inhibition was 9.5%. For C[C@@H]1CN([C@H](C)CO)S(=O)(=O)c2ccc(Br)cc2O[C@@H]1CN(C)Cc1cncnc1, the CPE inhibition was 19.1%. With COc1ccc(/C=C/C(=O)OCC(=O)NCc2cccs2)cc1OC the CPE inhibition was -0.984%. In the case of CCCN(C)C[C@@H]1Oc2ncc(-c3ccccc3F)cc2C(=O)N([C@@H](C)CO)C[C@@H]1C, the CPE inhibition is reported as 38.8% (active). With C[C@H]1CN([C@@H](C)CO)C(=O)c2cccc(NC(=O)CCCCCC(=O)Nc3ccccc3N)c2O[C@@H]1CN(C)CC1CCCCC1 the CPE inhibition was 1.77%. For Cc1[nH]c2ccccc2c1CC(=O)Nc1ccc(Nc2cccnc2)c(-c2cccc(Cl)c2)c1, the CPE inhibition was -3.53%. Work on COc1ccc(NC(=O)C2(C)Cc3c(-c4cccc(NC(C)=O)c4)ccnc3O2)cc1 (configuration not stated) yielded a CPE inhibition of -2.95%. C[C@H](O)C#Cc1ccc([C@@H]2[C@@H](CO)N3CCCCN(C(=O)c4ccncc4)C[C@@H]23)cc1 showed a CPE inhibition of -16.7%. Work on C/C=C/c1cnc2c(c1)C(=O)N([C@H](C)CO)C[C@H](C)[C@@H](CN(C)C(=O)Nc1ccc(C(F)(F)F)cc1)O2 yielded a CPE inhibition of -8.88%. Work on Cc1cccc(-c2ccc([C@H]3[C@H](CO)N4CCCCN(S(=O)(=O)c5cn(C)cn5)C[C@@H]34)cc2)c1 yielded a CPE inhibition of -11.9%. O=C(CN1CCOCC1)N1CCCCN2[C@H](CO)[C@H](c3ccc(-c4ccccc4)cc3)[C@@H]2C1 showed a CPE inhibition of 6.44%. With N[C@@H]1CC[C@H](CCn2cc(C3CC3)nn2)O[C@@H]1CO the CPE inhibition was -2.16%. With C[C@@H]1CN([C@@H](C)CO)C(=O)c2cccc(NC(=O)Nc3ccc(F)cc3)c2O[C@H]1CN(C)C(=O)Nc1ccc(F)cc1 the CPE inhibition was 14.7%. CCCNC(=O)Nc1ccc2c(c1)C(=O)N(C)[C@H]1CC[C@H](CC(=O)NCC3CCCCC3)O[C@@H]1CO2 showed a CPE inhibition of 7.7%. For COC(=O)C1=C(C)N(Cc2cccc(C(F)(F)F)c2)C(=NCc2ccccc2)NC1c1ccc(Cl)cc1 (configuration not stated), the CPE inhibition was 27.3% (active). For CC(C)NC(=O)NCC[C@H]1CC[C@@H](NS(=O)(=O)c2ccc(Oc3ccccc3)cc2)[C@@H](CO)O1, the CPE inhibition was -1.61%. In the case of CCOc1ncccc1C(=O)NNC(=O)c1cccc(S(=O)(=O)Nc2ccccc2OC)c1, the CPE inhibition is reported as 23.7% (active).
